Reference: PubChem BioAssay AID2283123 (EPA ToxCast)
Records with an inconclusive call do not appear. Calls of active or inactive are those of the source. Rule for the calls: active = hit-call score of the fitted dose curve at least 0.9, where 1 is the maximum; inconclusive = response in the unintended direction; inactive = score below 0.9.

biological target: rat CYP2E1, Cyp2e1 (gene 25086) (UniProt P05182); experiment: NVS_ADME_rCYP2E1: NovaScreen (NVS) CYP450-related Enzyme Activity (ADME) Assay for rat CYP2E1
Description: NVS_ADME_rCYP2E1 is a biochemical, single-readout assay that uses extracted gene-proteins in a cell-free assay. Measurements were taken 1 hour after chemical dosing in a 96-well plate.NVS_ADME_rCYP2E1 is one of one assay component(s) measured or calculated from the NVS_ADME_rCYP2E1 assay. It is designed to make measurements of enzyme activity, a form of enzyme reporter, as detected with fluorescence intensity signals by Fluorescence technology.Data from the assay component NVS_ADME_rCYP2E1 was analyzed into 1 assay endpoint. This assay endpoint, NVS_ADME_rCYP2E1, was analyzed in the positive analysis fitting direction relative to Acetonitrile as the negative control and baseline of activity. Using a type of enzyme reporter, loss-of-signal activity can be used to understand changes in the enzymatic activity as they relate to the gene Cyp2e1. Furthermore, this assay endpoint can be referred to as a primary readout, because this assay has produced multiple assay endpoints where this one serves a enzymatic activity function. To generalize the intended target to other relatable targets, this assay endpoint is annotated to the cyp intended target family, where the subfamily is xenobiotic metabolism.
Binding assays used specific radioligands (tritiated, iodinated) with non-radioactive competitive displacement ligands in agonist or antagonist protocols (as indicated) and various reference compounds and inhibitors to titrate specific binding to receptors and transporters. Most enzyme assays (CYPs, kinases, phosphatases, proteases, HDACs) used recombinant protein and specific substrates (fluorescence mostly, some colorimetric and radioactive) and inhibitors, followed by a biochemical separation of substrate and product. All assays for the biochemical HTS were initially run in duplicate at a single concentration (10 uM for CYP450 assays and 25 uM for all others). Assay-chemical combinations meeting a pre-defined threshold (e.g., 30% inhibition and other criteria defined below) were then run in singleton concentration-response format with maximum concentration of 20 uM for CYPs and 50 uM for all others. Each assay was run with positive and negative controls, and concurrent controls on every plate. The follow-up (secondary) screen tested active chemical-pairs in concentration series, as well as a few additional assays not tested in the primary screen, some selected negative inactives, and several cases re-run in the concentration series for confirmatory purposes.

Chain of rat CYP2E1, Cyp2e1 (gene 25086) (P05182 whole entry, looked up): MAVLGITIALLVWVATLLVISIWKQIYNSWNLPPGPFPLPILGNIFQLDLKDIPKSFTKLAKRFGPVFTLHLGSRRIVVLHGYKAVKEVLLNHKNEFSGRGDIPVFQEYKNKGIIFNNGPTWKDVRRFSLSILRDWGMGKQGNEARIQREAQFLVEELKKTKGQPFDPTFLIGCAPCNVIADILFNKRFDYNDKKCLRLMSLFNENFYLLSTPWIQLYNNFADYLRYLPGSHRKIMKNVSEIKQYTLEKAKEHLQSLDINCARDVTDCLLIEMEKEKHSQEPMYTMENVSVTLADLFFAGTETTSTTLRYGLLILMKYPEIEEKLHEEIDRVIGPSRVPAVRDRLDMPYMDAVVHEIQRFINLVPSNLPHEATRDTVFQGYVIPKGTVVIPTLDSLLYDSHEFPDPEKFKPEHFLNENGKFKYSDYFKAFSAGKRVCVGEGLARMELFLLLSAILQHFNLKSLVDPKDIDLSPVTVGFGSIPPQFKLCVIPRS

| SMILES | outcome | AC50 |
| --- | --- | --- |
| COP(=S)(OC)SCn1nnc2ccccc2c1=O | inactive | – |
| CCCN(CCOc1c(Cl)cc(Cl)cc1Cl)C(=O)n1ccnc1 | – | 2.54 µM (active) |
| CC(C1CC1)C(O)(Cn1cncn1)c1ccc(Cl)cc1 (stereo not given) | inactive | – |
| C[Si](Cn1cncn1)(c1ccc(F)cc1)c1ccc(F)cc1 | – | 10 µM (active) |
| COP(=S)(OC)Oc1ccc([N+](=O)[O-])c(C)c1 | inactive | – |
| N#Cc1c[nH]cc1-c1cccc2c1OC(F)(F)O2 | – | 0.254 µM (active) |
| S=C1NCCN1 | inactive | – |
| COc1nn(CSP(=S)(OC)OC)c(=O)s1 | inactive | – |
| CCOP(=S)(OCC)Oc1ccc2c(C)c(Cl)c(=O)oc2c1 | inactive | – |
| CNC(=S)S | inactive | – |
